Reference: PubChem BioAssay AID1159580 (chemical genetic matrix, 2015)
The campaign covered roughly 5,500 compounds. About 2,000 (36%) were called active. Roughly 18% stayed inconclusive and do not appear here. No stated cut-off is given here; in the data, active means normalized growth mostly below about 0.91 (no sharp cut-off); inconclusive means no clear call, values can overlap the other calls; inactive means mostly above about 0.92. The list shows a part of the results.

Test: chemical genetic growth profiling, strain panel (AID 1159580);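 further: tested at 20 µM; growth read once vehicle control cultures reached saturation at 30 °C; 1 = growth at the plate median or of vehicle wells; lower values mean less growth of the strain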
Settings: S. cerevisiae deletion strains, growth OD

Measured: normalized growth

CC(=O)c1ccc(S(=O)(=O)NC(=O)NC2CCCCC2)cc1
inactive: locus YAL040C, strain CLN3, hits give low values 1.06 | locus YER002W, strain NOP16, hits give low values 0.998 | locus YGR078C, strain PAC10, hits give low values 0.99 | locus YHR030C, strain SLT2, hits give low values 0.959 | locus YHR079C, strain IRE1, hits give low values 0.963 | locus YJL095W, strain BCK1, hits give low values 1.02 | locus YJR066W, strain TOR1, hits give low values 0.918 | locus YLR113W, strain HOG1, hits give low values 0.995 | locus YMR263W, strain SAP30, hits give low values 0.987 | locus YNL153C, strain GIM3, hits give low values 0.95 | locus YNL175C, strain NOP13, hits give low values 0.983 | locus YNL183C, strain NPR1, hits give low values 0.937 | locus YNL197C, strain WHI3, hits give low values 0.986 | locus YNL224C, strain SQS1, hits give low values 1.01 | locus YOR083W, strain WHI5 (second series), hits give low values 1 | locus YOR231W, strain MKK1, hits give low values 0.967 | locus YPL256C, strain CLN2, hits give low values 0.965
